# Measured values from the supplement of paper PMC10849652.
# Targets with a hit are over-represented here; the source holds about 7,900 in all. About 0.6% of all pairs of compound and target were hits. Values without a mark were called inactive.
# Tests used:
# Assay in all cases: log2 fold change, soluble protein after heating vs DMSO (PISA); higher = thermal stabilisation; K562 cells, 10 uM, 30 min; active = over 0.2 and 3.5 SD of the protein, either way, in both replicates (recomputed)
# [1] = compound: CC1=C(C=C(C=C1)NC(=O)C2=CC(=CC=C2)N(C)C)NC(=O)C3=CC=C(C=C3)O
# Outline: (§1)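 K562 cells (2×10^6 cells/mL) were treated with 10 μM compound for 30 min, and aliquots were heated for 3 min over 48°C-58°C. Pooled aliquots were extracted in PBS with 0.5% NP-40 at 4°C, and the supernatant after 21,000xg for 90 min was measured by TMTpro 16plex LC-MS/MS with channel sums equalised. Reported thermal stability, relative to control samples and from duplicates, is a log2 fold change.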
# [2] = compound: CC1=CC=C(C=C1)SC2=C3C=C(SC3=CN=C2)C(=O)N
# Outline: as §1
# [3] = compound: CC1=NC(=CC=C1)C2=C(N=C(N2)C(C)(C)C)C3=CC4=NC=CN=C4C=C3
# Outline: as §1
# Nexturastat A = compound: CCCCN(Cc1ccc(C(=O)NO)cc1)C(=O)Nc1ccccc1 [Nexturastat A]
# Outline: as §1
# vemurafenib = compound: CCCS(=O)(=O)Nc1ccc(F)c(C(=O)c2c[nH]c3ncc(-c4ccc(Cl)cc4)cc23)c1F [vemurafenib]
# Outline: as §1
# [4] = compound: CCCS(=O)(=O)Nc1ccc(F)c(C(=O)c2c[nH]c3ncc(Cl)cc23)c1F
# Outline: as §1
# [5] = compound: CCCc1cc(C)[nH]c(=O)c1CNC(=O)c1cc(-c2ccnc(N3CCN(C)CC3)c2)cc2c1cnn2C(C)C
# Outline: as §1
# givinostat = compound: CCN(CC)Cc1ccc2cc(COC(=O)Nc3ccc(C(=O)NO)cc3)ccc2c1 [givinostat]
# Outline: as §1
# barasertib = compound: CCN(CCCOc1ccc2c(Nc3cc(CC(=O)Nc4cccc(F)c4)[nH]n3)ncnc2c1)CCOP(=O)(O)O [barasertib]
# Outline: as §1
# [6] = compound: CC[C@@H]1C(=O)N(C)c2cnc(Nc3ccc(C(=O)NC4CCN(C)CC4)cc3OC)nc2N1C1CCCC1
# Outline: as §1
# volasertib = compound: CC[C@@H]1C(=O)N(C)c2cnc(Nc3ccc(C(=O)N[C@H]4CC[C@H](N5CCN(CC6CC6)CC5)CC4)cc3OC)nc2N1C(C)C [volasertib]
# Outline: as §1
# [7] = compound: CC[C@H](C)N1C=C(C2=C(C=C(C=C21)C3=CN=C(C=C3)N4CCNCC4)C(=O)NCC5=C(C=C(NC5=O)C)C)C
# Outline: as §1
# epoxomicin = compound: CC[C@H](C)[C@@H](C(=O)N[C@@H]([C@@H](C)O)C(=O)N[C@@H](CC(C)C)C(=O)[C@]1(CO1)C)NC(=O)[C@H]([C@@H](C)CC)N(C)C(=O)C [epoxomicin]
# Outline: as §1
# [8] = compound: CCn1c(C(=O)N(C2CC2)C2CC2)cc2c3c(ncn3C)c(Nc3cc(C)n(C)n3)nc21
# Outline: as §1
# [9] = compound: CCn1cc(-c2ccnc3[nH]c(-c4cccc(CN(C)C)c4)cc23)c(-c2ccc(NC(=O)N(C)C)cc2)n1
# Outline: as §1
# [10] = compound: CN(C)CC(=O)Nc1ccc2[nH]c(=O)c3ccccc3c2c1
# Outline: as §1
# rosiglitazone = compound: CN(CCOC1=CC=C(C=C1)C[C@H]2C(=O)NC(=O)S2)C3=CC=CC=N3 (racemic) [rosiglitazone]
# Outline: as §1
# [11] = compound: CN1C2=C(C3=C1C(=O)N(N=C3)CC4=CC(=CC=C4)N)SC(=C2)S(=O)C
# Outline: as §1
# [12] = compound: CN1CCC(CNc2ccc3ncc(-c4cccc(OC(F)(F)F)c4)n3n2)CC1
# Outline: as §1
# [13] = compound: CC1=C(C=C(C=C1)NC(=O)C2=CC(=CC=C2)C(C)(C)C#N)NC3=CC4=C(C=C3)N=CN(C4=O)C
# Outline: as §1
# Sequence of UniProt Q9UIB8 (Q9UIB8 whole entry, looked up): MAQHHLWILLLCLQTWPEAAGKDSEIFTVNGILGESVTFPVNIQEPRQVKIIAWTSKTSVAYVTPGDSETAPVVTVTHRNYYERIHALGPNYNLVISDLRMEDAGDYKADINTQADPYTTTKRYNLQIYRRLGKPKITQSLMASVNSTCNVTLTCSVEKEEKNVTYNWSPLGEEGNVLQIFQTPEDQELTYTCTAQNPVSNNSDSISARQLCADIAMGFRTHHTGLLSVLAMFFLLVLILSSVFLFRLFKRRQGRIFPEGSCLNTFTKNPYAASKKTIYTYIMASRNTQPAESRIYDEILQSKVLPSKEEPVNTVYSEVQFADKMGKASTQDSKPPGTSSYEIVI
# Sequence of UniProt Q5T655 (Q5T655 whole entry, looked up): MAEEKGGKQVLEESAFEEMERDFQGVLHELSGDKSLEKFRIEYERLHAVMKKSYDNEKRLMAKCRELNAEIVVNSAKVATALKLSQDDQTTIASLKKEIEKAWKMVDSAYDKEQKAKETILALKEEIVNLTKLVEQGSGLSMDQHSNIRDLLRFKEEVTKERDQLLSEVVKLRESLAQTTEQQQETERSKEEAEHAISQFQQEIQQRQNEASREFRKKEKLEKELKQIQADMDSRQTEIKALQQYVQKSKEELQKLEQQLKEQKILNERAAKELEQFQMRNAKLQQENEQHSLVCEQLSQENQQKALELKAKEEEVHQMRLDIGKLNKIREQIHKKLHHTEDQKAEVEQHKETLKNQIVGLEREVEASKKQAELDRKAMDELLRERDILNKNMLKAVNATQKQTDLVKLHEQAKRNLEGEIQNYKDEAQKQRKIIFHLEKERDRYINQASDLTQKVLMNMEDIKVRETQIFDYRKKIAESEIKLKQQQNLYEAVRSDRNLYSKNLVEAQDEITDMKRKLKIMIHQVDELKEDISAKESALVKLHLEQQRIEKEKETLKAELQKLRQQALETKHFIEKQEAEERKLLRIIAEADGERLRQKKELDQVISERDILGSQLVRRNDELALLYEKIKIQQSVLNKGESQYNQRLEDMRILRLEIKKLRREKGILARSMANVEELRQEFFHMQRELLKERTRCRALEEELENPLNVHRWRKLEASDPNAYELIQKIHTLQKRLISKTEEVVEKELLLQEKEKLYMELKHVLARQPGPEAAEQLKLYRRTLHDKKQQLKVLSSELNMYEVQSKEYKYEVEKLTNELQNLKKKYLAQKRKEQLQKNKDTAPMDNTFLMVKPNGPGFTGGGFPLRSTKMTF
# Sequence of UniProt Q6ZTR5 (Q6ZTR5 whole entry, looked up): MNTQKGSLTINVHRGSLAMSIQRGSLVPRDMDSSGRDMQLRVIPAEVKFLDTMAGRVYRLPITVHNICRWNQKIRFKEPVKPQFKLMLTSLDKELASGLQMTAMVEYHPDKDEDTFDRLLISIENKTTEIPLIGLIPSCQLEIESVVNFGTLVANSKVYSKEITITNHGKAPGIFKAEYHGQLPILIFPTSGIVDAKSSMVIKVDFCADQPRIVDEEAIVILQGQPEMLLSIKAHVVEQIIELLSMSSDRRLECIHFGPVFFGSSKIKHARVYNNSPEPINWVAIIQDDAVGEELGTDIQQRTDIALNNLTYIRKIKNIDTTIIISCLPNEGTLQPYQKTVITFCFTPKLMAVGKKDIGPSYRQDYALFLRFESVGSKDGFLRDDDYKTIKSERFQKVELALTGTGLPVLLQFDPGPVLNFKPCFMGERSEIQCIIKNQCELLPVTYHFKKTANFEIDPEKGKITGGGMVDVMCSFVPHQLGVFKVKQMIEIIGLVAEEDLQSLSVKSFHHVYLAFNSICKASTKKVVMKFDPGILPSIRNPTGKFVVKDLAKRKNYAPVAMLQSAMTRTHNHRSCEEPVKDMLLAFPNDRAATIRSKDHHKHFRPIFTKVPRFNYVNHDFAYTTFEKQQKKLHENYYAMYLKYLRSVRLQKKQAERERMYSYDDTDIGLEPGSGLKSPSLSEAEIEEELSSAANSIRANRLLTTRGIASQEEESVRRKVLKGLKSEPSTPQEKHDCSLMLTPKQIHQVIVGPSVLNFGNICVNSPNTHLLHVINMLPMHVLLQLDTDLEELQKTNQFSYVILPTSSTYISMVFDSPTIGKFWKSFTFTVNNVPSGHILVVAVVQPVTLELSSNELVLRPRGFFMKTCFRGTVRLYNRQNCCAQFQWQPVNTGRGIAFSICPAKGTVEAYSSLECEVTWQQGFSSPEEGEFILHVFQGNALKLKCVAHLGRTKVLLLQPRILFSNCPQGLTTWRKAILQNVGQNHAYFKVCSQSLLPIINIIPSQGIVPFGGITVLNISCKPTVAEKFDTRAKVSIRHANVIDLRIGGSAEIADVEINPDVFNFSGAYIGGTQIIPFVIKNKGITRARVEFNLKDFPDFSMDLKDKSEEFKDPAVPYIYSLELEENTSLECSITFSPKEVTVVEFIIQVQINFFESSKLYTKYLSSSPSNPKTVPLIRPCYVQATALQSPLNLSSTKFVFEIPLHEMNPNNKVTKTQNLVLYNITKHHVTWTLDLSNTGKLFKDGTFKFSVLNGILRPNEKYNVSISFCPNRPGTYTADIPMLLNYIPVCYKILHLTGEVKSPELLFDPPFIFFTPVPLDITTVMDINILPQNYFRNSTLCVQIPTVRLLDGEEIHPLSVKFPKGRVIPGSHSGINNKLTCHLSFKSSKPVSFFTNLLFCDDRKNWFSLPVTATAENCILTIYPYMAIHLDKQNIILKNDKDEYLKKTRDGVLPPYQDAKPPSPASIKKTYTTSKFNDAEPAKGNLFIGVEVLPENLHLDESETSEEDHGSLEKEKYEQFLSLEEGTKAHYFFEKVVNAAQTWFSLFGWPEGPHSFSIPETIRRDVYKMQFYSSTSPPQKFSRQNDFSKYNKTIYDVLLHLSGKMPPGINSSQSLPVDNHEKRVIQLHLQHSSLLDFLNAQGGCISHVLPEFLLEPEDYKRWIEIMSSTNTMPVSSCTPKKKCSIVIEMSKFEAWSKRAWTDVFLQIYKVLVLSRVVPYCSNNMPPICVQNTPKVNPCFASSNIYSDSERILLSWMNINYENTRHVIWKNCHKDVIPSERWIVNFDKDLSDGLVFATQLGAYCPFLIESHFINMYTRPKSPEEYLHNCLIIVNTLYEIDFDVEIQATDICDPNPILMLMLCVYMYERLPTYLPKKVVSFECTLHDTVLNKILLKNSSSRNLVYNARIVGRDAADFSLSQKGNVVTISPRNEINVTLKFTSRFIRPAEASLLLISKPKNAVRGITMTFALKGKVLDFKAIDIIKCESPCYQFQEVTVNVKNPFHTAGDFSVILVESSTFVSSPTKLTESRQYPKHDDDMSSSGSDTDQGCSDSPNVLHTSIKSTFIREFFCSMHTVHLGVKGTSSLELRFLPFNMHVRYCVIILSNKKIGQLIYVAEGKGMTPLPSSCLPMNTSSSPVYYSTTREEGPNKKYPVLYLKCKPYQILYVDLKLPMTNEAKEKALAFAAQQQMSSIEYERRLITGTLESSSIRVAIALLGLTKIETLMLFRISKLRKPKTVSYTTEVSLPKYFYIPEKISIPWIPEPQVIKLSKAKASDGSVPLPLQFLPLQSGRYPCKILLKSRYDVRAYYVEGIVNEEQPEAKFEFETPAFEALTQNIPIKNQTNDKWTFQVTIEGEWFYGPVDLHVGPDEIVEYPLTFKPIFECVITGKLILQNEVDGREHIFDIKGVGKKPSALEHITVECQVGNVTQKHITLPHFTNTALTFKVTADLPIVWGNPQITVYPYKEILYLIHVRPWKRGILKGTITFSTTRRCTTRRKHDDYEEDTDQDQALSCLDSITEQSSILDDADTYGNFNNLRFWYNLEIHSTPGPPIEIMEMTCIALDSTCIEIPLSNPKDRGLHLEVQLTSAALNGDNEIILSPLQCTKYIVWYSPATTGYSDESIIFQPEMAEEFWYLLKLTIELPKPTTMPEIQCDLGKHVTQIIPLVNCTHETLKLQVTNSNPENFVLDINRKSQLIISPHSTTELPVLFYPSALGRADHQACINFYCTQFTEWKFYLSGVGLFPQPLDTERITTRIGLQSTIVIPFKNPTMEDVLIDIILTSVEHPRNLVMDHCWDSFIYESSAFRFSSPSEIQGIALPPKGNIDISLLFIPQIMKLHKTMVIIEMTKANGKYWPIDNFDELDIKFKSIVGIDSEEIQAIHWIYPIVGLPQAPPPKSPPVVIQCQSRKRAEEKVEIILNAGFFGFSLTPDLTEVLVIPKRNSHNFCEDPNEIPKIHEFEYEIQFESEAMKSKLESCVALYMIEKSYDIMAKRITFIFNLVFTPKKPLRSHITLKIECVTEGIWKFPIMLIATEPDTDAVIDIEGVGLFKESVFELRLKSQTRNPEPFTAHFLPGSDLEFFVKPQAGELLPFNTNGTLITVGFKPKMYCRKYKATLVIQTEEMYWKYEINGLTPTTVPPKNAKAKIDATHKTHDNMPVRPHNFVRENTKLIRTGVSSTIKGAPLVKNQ
# Sequence of UniProt P34810 (P34810 whole entry, looked up): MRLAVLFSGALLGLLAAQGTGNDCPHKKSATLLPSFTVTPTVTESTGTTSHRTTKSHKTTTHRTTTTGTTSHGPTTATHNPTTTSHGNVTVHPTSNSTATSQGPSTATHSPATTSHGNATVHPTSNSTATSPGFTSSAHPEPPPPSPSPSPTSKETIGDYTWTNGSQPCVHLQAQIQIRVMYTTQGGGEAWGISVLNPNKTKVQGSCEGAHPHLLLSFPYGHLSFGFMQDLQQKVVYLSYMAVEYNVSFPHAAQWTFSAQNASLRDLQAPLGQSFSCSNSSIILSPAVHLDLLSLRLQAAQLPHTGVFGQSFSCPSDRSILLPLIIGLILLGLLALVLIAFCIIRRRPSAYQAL
# Sequence of UniProt P48729 (P48729 whole entry, looked up): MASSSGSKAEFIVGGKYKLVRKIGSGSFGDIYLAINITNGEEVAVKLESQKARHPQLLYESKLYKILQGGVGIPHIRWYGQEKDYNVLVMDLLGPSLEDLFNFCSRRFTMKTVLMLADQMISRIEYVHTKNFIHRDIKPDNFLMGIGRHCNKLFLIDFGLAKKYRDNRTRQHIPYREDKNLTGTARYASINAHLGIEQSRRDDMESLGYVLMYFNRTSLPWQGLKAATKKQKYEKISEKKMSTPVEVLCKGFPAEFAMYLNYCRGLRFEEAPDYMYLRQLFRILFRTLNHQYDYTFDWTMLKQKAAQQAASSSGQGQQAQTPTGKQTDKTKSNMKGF
Target,log2 fold change [1],log2 fold change [2],log2 fold change [3],log2 fold change (Nexturastat A),log2 fold change (vemurafenib),log2 fold change [4],log2 fold change [5],log2 fold change (givinostat),log2 fold change (barasertib),log2 fold change [6],log2 fold change (volasertib),log2 fold change [7],log2 fold change (epoxomicin),log2 fold change [8],log2 fold change [9],log2 fold change [10],log2 fold change (rosiglitazone),log2 fold change [11],log2 fold change [12],log2 fold change [13]
CEMIP2 (UniProt Q9UHN6),0.043,0.592 (active),0.033,0.02,-0.045,-0.1,-0.168,-0.052,-0.012,-0.209,-0.364,-0.142,0.058,-0.184,-0.088,-0.049,0.003,0.032,0.123,–
CNRIP1 (UniProt Q96F85),0.073,0.023,–,-0.206,–,-0.075,-0.087,0.106,–,–,0.306,-0.269,-0.043,-0.136,–,–,–,–,–,–
CSNK1A1 isoform 3 (UniProt P48729),–,-0.08,–,–,–,0.227,-0.035,–,-0.089,–,-0.224,–,–,–,–,–,-0.005,–,–,–
CLPTM1L (UniProt G5E9Z2),–,–,–,-0.466,0.055,–,-0.035,–,-0.076,–,–,-0.055,0.247,–,0.116,0.117,0.189,–,0.052,0.122
CLN5 (UniProt O75503),–,0.058,0.068,0.012,–,0.104,-0.54,-0.17,0.06,–,-1.25 (active),-0.001,0.014,0.416,-0.183,–,-0.025,0.139,-0.834 (active),0.031
CREB3L2 (UniProt Q70SY1),0.085,–,-0.23,0.706 (active),-0.036,–,0.154,0.436,0.081,–,–,0.067,0.035,-0.125,–,0.069,-0.031,–,–,–
CD68 (UniProt P34810),–,–,–,–,–,–,-0.06,-0.091,-0.313,–,–,–,–,0.091,–,–,0.104,–,–,0.037
CFAP47 (UniProt Q6ZTR5),–,-0.159,–,-0.041,-0.11,-0.106,–,–,-0.035,0.063,0.065,–,-0.006,–,–,-0.248,0.108,0.23,–,–
COMMD3-BMI1 (UniProt R4GMX3),–,-0.126,–,0.03,–,-0.426 (active),–,–,–,–,0.038,0.062,0.026,–,0.006,–,–,–,-0.105,-0.002
CFAP58 (UniProt Q5T655),0.185,0.07,–,–,–,-0.175,-0.219,–,–,-0.353,-0.04,–,–,–,-0.112,–,–,–,-0.272,–
CDK2AP2 (UniProt O75956),-0.14,–,0.021,0.022,–,–,-0.065,-0.154,-0.029,0.078,–,-0.04,0.137,0.074,–,–,-0.002,–,–,–
CASP7 isoform 3 (UniProt P55210),–,–,–,0.255,–,–,–,-0.005,-0.249,0.014,–,0.017,0.222,-0.001,-0.569,–,0.259,0.032,-0.697,–
CPNE5 (UniProt Q9HCH3),–,–,–,–,–,–,–,-0.005,–,–,–,–,–,0.132,–,–,–,–,–,–
CLN3 (UniProt Q13286),0.004,-0.025,-0.093,-0.039,0.147,-0.119,-0.09,0.02,-0.027,-0.003,0.055,-0.038,0.09,-0.008,–,-0.001,-0.002,0.074,–,–
CEP128 (UniProt Q6ZU80),–,0.006,-0.188,–,-0.1,-0.118,-0.422,–,0.098,-0.009,-0.09,–,–,–,–,-0.11,0.049,0.039,–,-0.043
CCDC82 (UniProt Q8N4S0),-0.027,-0.007,-0.103,0.043,0.015,0.055,-0.035,-0.074,0.073,-0.062,-0.349 (active),-0.018,0.143,-0.057,–,0.001,0,-0.069,–,–
CD84 (UniProt Q9UIB8),–,–,–,0.096,–,–,–,0.006,–,–,–,–,-0.009,0.111,–,–,–,-0.077,–,-0.181
